Data on 39 compounds can be found in ChEMBL document CHEMBL3988442, “University of Dundee, Small-Polar-MMV Screening Library” (2021).

The structures appear in SMILES notation.

For the test, the system named is Trypanosoma cruzi. In words: Trypanosoma cruzi phosphomannomutase and mannose-1-phosphate guanylyltransferase assay. The test is classed as functional. Further details: scale not given: direction of the effect not stated beside the values. Conditions: 10 µM.
As to `Cc1cccc(CN2C(=O)CCC23CCN(Cc2cccn2C)CC3)n1`, the Percent Effect is -0.75%.
With `CN(C(=O)CN1CCOC(Cn2cccn2)C1)c1nccs1` (centres undefined) the figure was 4.29%; with `c1cc(-c2nc(CN3CCn4c(nnc4C4CC4)C3)cs2)cs1`, 3.47%.
In the case of `CS(=O)(=O)NCC1CCCN(C(=O)COCC(F)(F)F)C1` (centres undefined), the Percent Effect came to 0.845%.
Turning to `COc1ccc(-c2nc(CN3CCc4c(ncn4C)C3)cs2)cc1`, the Percent Effect is 3.66%.
Turning to `Cc1cccc(CN2CCC3(CCN(c4ccccn4)C3)C2=O)c1` (centres undefined), the Percent Effect turned out to be 3%.
For the compound `CCCC(C)C(=O)N1CCC(n2cccc2C(=O)OC)CC1` (centres undefined), the Percent Effect is -1.12%.
Take `O=C(NCC1CCOC1)Nc1ccc(OCC(F)(F)F)nc1` (centres undefined): the Percent Effect is -1.97%.
As to `Cc1ncc(-c2ccnc(N3CCN(C)CC3)n2)c(-c2cccnc2)n1`, the Percent Effect was -9.24%.
For `Cc1cc(OCC(=O)N2CCCC(c3noc(C)n3)C2)no1` (centres undefined), the Percent Effect is -4.62%.
With `COc1ccc(OCCN(C)C(=O)NC(C)c2nncn2C)cc1` (centres undefined) the figure was -5.02%; with `CCc1ccsc1C(=O)N1CCN(C(=O)CC(F)(F)F)CC1`, 1.68%; with `CC(C(=O)N1CCCC1)N1CCC(c2nccn2Cc2cscn2)CC1` (centres undefined), -3.4%.
Turning to `CCC(=O)N1CCC(O)(c2ncc(OC)nc2OC)CC1`, the Percent Effect is -3.55%.
The same measure for `O=C(c1cc(Cl)c2c(c1)OCCO2)N1CCCC(n2cncn2)C1` (centres undefined): 0.402%; for `CN(C)CC1CN(Cc2nnc(-c3ccccc3Cl)o2)CCO1` (centres undefined): -2.81%.
The same measure for `Cc1ccc(OCC(O)CN2CCC(Cn3cccn3)CC2)cc1` (centres undefined): 0.373%; for `COCCN1CCCN(C(=O)NC(C)Cn2ccnc2)CC1` (centres undefined): 0.56%.
For the compound `CCc1nc(C2CCCN2C(=O)c2ccoc2C)no1` (centres undefined), the Percent Effect was 0.469%.
Turning to `COc1cc(CNCc2ccc(NC(=O)NC(C)C)cc2)cc(OC)c1`, the Percent Effect stood at 6.9%.
The same measure for `Cc1cc(NC(=O)N(CC2CCOC2)C2CC2)no1` (centres undefined): 1.21%.
Take `COc1ccc(F)cc1C(=O)N(C)Cc1cc(C)on1`: the Percent Effect is -1.22%.
Regarding `CN(C)C(=O)N1C[C@H]2CCC[C@@]2(COc2ccccn2)C1`, the Percent Effect is -4.58%.
The same measure for `COc1ncc(C2CC(=O)NCc3nc4ccccn4c32)cn1` (centres undefined): -1.46%.
The same measure for `Cn1nc2c(cc1=O)CN(Cc1nc(C(C)(C)C)no1)CC2`: 1.41%.
With `Fc1cnc(N2CCOCC3(CCCN(c4nncs4)C3)C2)nc1` (centres undefined) the figure was -2.63%.
With `CN1CCCn2c(nc(CNC(=O)c3ccsc3)cc2=O)C1`, the Percent Effect is -8.28%.
Consider `Cc1ccc(-c2nc(CN3CCn4c(nnc4C4CC4)C3)co2)cc1`, for which the Percent Effect is -1.41%.
As for `O=c1cc(Cn2cncn2)nc2n1CCCN(CC1CC1)C2`, the Percent Effect worked out at 1.27%.
On to `CC(c1nc(C2CC2)no1)N1CCN(Cc2ccsc2)CC1` (centres undefined), for which the Percent Effect amounted to 1.97%.
On to `O=c1c2ccccc2nc2n1C(CSc1ccc(Cl)cc1Cl)CN2` (centres undefined), for which the Percent Effect is -1.31%.
The same measure for `CCc1cc(O)nc(C2CCCN2C(=O)c2cc(C)no2)n1` (centres undefined): -2.76%; for `CN(C)C(=O)CCC(=O)NCc1cccnc1-n1cnc2ccccc21`: -1.46%; for `CCc1nccn1C1CCCN(C(=O)Cc2ccc(OC)c(F)c2)C1` (centres undefined): -1.21%.
The same measure for `CC(=O)N1C[C@@H](c2ccsc2)[C@@H]2CN(Cc3ccccc3)CC[C@@H]21`: 1.77%; for `CN(C)CC1CN(Cc2coc(-c3ccccc3Cl)n2)CCO1` (centres undefined): -2.41%; for `CCNC(=O)[C@@H]1C[C@@H](NC(=O)Cc2ccncc2)CN1Cc1ccsc1`: -4.56%.
Regarding `CC(C)(C)C(O)CN1CCN(C(=O)c2cccc3[nH]ncc23)CC1` (centres undefined), the Percent Effect was 4.41%.
`CC(C)c1cc(N2CCN(c3ccc(O)cc3)CC2)n2nccc2n1`: the Percent Effect was -0.873%.
